# The list is not random: actives were taken first. Their share in the collection is about 7.3%.
# Tau fluor cs = counter-screen for tau fibril formation inhibitors. tau K18 P301L Alexa594 fluorescence, heparin fibrillization. 0.93% of 280,000 active. AID 1463. Potency, µM (highest dose often 57.7 µM), for inactives: at the top dose activity change, negative = decrease; further: nearly all actives have a fitted effect of over 55% in size
#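 Human K18 P301L tau (15 uM unlabeled plus 0.24 uM Alexa 594-labeled, final) in 100 mM sodium acetate pH 7 was mixed with compound and 20 uM heparin and incubated 6 hr at 37 C.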
# RORgamma inh = inhibitors of mouse ROR gamma transcriptional activity; P51450; Drosophila S2 Gal4-RORgamma UAS-luciferase reporter, 20 h; Potency, µM (highest dose often 53.6 µM), for inactives: at the top dose activity change, negative = inhibition, usual class: inhibitors; 5.4% of 310,000 active; AID 2551; further: nearly all actives have a fitted effect of over 60% in size
# Target sequence (P51450 whole entry, looked up, the tested form may be a part): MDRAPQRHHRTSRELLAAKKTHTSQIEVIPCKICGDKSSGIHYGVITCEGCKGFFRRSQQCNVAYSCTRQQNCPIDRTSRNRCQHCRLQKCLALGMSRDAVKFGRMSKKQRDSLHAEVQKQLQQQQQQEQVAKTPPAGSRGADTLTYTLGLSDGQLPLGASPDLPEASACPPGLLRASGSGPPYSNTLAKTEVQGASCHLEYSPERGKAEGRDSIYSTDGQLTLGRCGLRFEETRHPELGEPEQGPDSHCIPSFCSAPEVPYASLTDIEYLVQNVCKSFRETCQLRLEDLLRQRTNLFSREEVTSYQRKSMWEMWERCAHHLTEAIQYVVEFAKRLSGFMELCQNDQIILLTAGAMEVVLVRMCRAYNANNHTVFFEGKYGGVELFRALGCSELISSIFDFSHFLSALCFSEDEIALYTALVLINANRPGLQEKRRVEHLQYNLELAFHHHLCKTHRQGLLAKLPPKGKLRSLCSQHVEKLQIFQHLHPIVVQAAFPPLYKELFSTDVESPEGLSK
#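 Read-out: Photinus luciferase luminescence; inhibitors lower reporter signal. Insect Schneider cells with Gal4-ROR gamma fusion under metallothionein promoter, UAS reporter; 700 uM final copper sulfate induction, 20 hr, ambient temperature.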
# Tau fibril FP = tau fibrillization inhibition (FP); K18 P301L tau heparin fibrillization, Alexa594 FP, 6 h; Potency, µM (titrated, usually from 57.7 µM), for inactives: top-dose activity, negative = inhibition, actives largely listed as inhibitors; 0.39% of 280,000 active; further: nearly all actives have a fitted effect of over 55% in size
# Target sequence (P10636 561-689 P618L limits assumed): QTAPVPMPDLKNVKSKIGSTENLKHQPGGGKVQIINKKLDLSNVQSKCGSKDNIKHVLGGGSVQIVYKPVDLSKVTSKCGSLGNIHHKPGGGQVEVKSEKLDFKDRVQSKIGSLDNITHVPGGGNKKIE
#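 Compound effects on tau fibrillization are measured by Alexa 594 fluorescence polarization (ex 555, em 632 nm). K18 P301L tau is used at 15 uM with 0.24 uM labeled tracer, and 20 uM heparin induces aggregation over 6 hr at 37 C.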
# Tau ThT inhib = blocks human tau fibril formation measured by thioflavin T | 2.1% of 270,000 active | Potency, µM (highest dose often 57.4 µM), for the others: top-dose activity, negative = inhibition, hits mostly inhibitors | recombinant tau K18 P301L (four-repeat tau fragment), heparin-induced fibrillization, ThT fluorescence; further: nearly all actives have a fitted effect of over 55% in size
#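 Heparin-induced fibrillization of the P301L-mutant K18 repeat-domain fragment of human tau was followed by ThT binding in quantitative high-throughput format.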
# Gal4-VP16 FLuc = Gal4-VP16 reporter inhibition counter-screen. Drosophila S2 Gal4-VP16 UAS-luciferase, luminescence, 20 h. Potency, µM (highest dose often 53.6 µM), for inactives: at the highest dose activity, negative = inhibition, actives largely listed as inhibitors. 3.5% of 310,000 active. AID 2546;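 further: Gal4-VP16 expression switched on by copper sulfate through the metallothionein promoter; nearly all actives have a fitted effect of over 50% in size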
# * = called active by the depositor; ? = inconclusive; · = not tested or not shown; [ ] = dose if it differs, or a comment. The call rests on the fitted dose curve; in most records, active means well fitted curve in the direction sought with a large enough effect; inconclusive means small, poorly fitted or top-dose-only effect, or another doubt; inactive means no such curve, though single readings can be large; an effect the other way counts as inactive or inconclusive. On the % scale 0 is the no-effect control and ±100 the full control effect; potency means the concentration at half of the fitted maximal effect.
SMILES,Tau fluor cs,RORgamma inh,Tau fibril FP,Tau ThT inhib,Gal4-VP16 FLuc
CC(c1ccccc1)n1c(-c2ccccc2F)n[nH]c1=S (configuration not stated),·,7.1µM*,·,·,6.3µM*
CCN(CCNC(=O)Nc1ccc(Cl)cc1)c1ccccc1,16µM*[quencher],?,14%,?,-22%
OC[C@@H]1[C@@H](c2ccc(Cl)cc2)C(c2ccccc2)=NN1c1ccccc1,10µM*[quencher],?,7%[81.3 µM],?,-14%
CCSc1nc(-c2ccc(Cl)cc2)nc2c1Cc1c(CO)cnc(C)c1O2,1%,·,4%,0%,·
Cc1ccc(C2NCCS2)cc1 (configuration not stated),-16%,7%,?,22µM*,0%
CCNc1ncc2nc(-c3ccccc3)c(=O)n(Cc3cccs3)c2n1,·,-10%,·,·,-9%
C/C(CC(=O)Nc1cccc(Cl)c1Cl)=N\NC(=O)c1ccccc1N,-17%,13µM*,-4%,-16%,-83%
COc1ccc(C2CC(=O)N(C)c3ccccc3S2)cc1OC (configuration not stated),1%,7.9µM*,-1%,-4%,?
C#CCSc1n[nH]c(=O)n1-c1cccc(C(F)(F)F)c1,-17%,6%,-17%,-3%,2%
Cn1c(SCc2ccc(F)cc2)nc2ccc(C(=O)NCc3cccc(Cl)c3)cc21,-28%,·,-10%,-3%,·
Cc1cc(C)c2nc(Nc3nc(-c4ccccc4)cc(=O)[nH]3)nc(C)c2c1,-7%,0.63µM*,2%,?,2.2µM*
COc1ccccc1-c1cnn2c(NC3CCCC3)cc(C)nc12,·,10µM*,·,·,?
CCOc1c(OC(C)=O)ccc(/C=C2\N=C(SCC)SC2=O)c1[N+](=O)[O-],18µM*[quencher],-1%,?,14µM*,-3%
CN1CCN(c2ncnc3ccc(-c4ccccc4C(F)(F)F)cc23)CC1,·,4%,·,·,-28%
Cc1ccc(C)n1-c1ccc(N2CCOCC2)cc1,-8%,?,-15%,8.9µM*,-7%
CC(C)(C)c1ccc(O)c(N=Cc2cc(Br)ccc2O)c1,?,10µM*,-5%,?,?
COc1ccc(Nc2ccc(N3C(=O)CCCC3=O)cc2[N+](=O)[O-])cc1OC,-2%,5%,0%,?,-5%
C/C(=N\Nc1ccc(Cl)c(C(=O)O)c1)c1ccc(Br)s1,·,1%,·,·,3%
CCOc1cc(C(=O)NCc2ccc3c(c2)CCN3C(=O)c2ccc(F)cc2)cc(OCC)c1OCC,-6%,·,3%,-1%,·
O=C(N/N=C/c1cccc2ccccc12)c1cccnc1,·,-4%,·,·,20%
CCCn1c(C)nc2c(N3CCC(N(C)C)C3)nc(C)nc21 (configuration not stated),-4%,-8%,-2%,-1%,-4%
COc1ccc(CCN(Cc2nc3ccccc3c(=O)[nH]2)C(=O)c2ccco2)cc1,-9%,13µM*,3%,-13%,?
CCOC(=O)Cc1csc(NC(=O)Cc2ccccc2)n1,9%,3%,3%[2.34 µM],6%,-4%
CN1CCN(c2nc(-c3ccccc3O)nc3ccccc23)CC1,·,8.9µM*,·,·,-14%
Cc1cccc(C)c1NC(=S)NC(=O)c1ccccc1F,-9%,4.5µM*,-2%,-11%,6.3µM*
SMILES,Tau fluor cs,RORgamma inh,Tau fibril FP,Tau ThT inhib,Gal4-VP16 FLuc
CCN(CC1COc2ccccc2O1)C(=S)Nc1ccccc1 (configuration not stated),-21%,?,-10%,-18%,?
Cc1cc(-c2n[nH]c(=S)n2/N=C/c2cccc(O)c2)n[nH]1,6%,3%,5%,4%,0%
O=C(Nc1cccc([N+](=O)[O-])c1)c1ccc2ccccc2c1O,?,-31%,6%,?,2.8µM*
CCC1CCc2c(sc(NC(=O)C3c4ccccc4Oc4ccccc43)c2C#N)C1 (configuration not stated),-20%,·,0%,-4%,·
Cc1ccccc1C(=O)NNC(=S)NC(=O)c1ccc(Cl)cc1Cl,-13%,?,4%,?,-1%
COC(=O)c1c(C(=O)OC)c2cccc3cc(-c4ccccc4)c4ccc1c4n32,?,-10%,-14%,3.5µM*,16%
Cc1cc2c(nc1C)CCCN2C[C@H](O)CN1CCCc2nc(-c3ccc(Br)cc3)ccc21,-21%[11.6 µM],9%[10 µM],3%[11.6 µM],?,-13%[10 µM]
CC(C)C[C@H](NC(=O)c1nc[nH]c1C(=O)N1CCc2ccccc2C1)C(=O)OC(C)(C)C,-7%,11µM*,-2%,0%,?
CCCNC(=O)c1cc(S(=O)(=O)N2CCc3ccccc32)cn1C,·,?,·,·,14µM*
Cc1cc(C)nc(Nc2n[nH]c(-c3ccc(C(C)(C)C)cc3)n2)n1,-1%,10µM*,3%,-5%,5%
COc1ccc(N=C2C(=Nc3ccc(OC)cc3)N(c3ccc(OC)cc3)C(=S)N2C(=O)c2ccc(OC)cc2)cc1,-24%,?,-8%,28µM*,-3%
Nc1nonc1-n1nnc(C(=O)N/N=C/c2c(Cl)cccc2Cl)c1CSC1=NCCS1,-4%,1%,-17%,-10%,9%
Cc1ccc(NC(=O)CSc2nnc(-c3ccc([N+](=O)[O-])cc3)o2)c(C)c1,-9%,·,-7%,-11%,·
CCOC(=O)/C(=N\Nc1ccc(Cl)cc1)c1csc(Nc2ccccc2)n1,4.5µM*[quencher],-3%,?,?,-11%
Cc1ccsc1C(=O)NC1CCCN(Cc2ccc(Cl)cc2)C1 (configuration not stated),·,28%,·,·,-3%
COc1ccc2[nH]cc(CCNc3ccnc(-c4ccc(C(=O)N(C)C)cc4)n3)c2c1,·,9%,·,·,0%
Cc1oc(C(C)(C)C)cc1C(=O)NCc1ccc2c(c1)OCO2,-19%,?,-3%,-5%,?
O=C(NCCc1ccc(Cl)cc1)c1nnc(Cc2ccc(Cl)cc2Cl)o1,-8%,·,?,6%,·
CC1CC1C(=O)Nc1nc(-c2cccs2)c(-c2cccs2)s1 (configuration not stated),?,10µM*,5%,?,12%
COc1ccc(N2CCN(CC(O)COc3ccccc3C(C)(C)C)CC2)cc1 (configuration not stated),?,·,3%,?,·
Cc1cc(NC(=O)c2ccc3c(c2)N(Cc2cccc(Cl)c2)C(=O)c2ccccc2S3(=O)=O)ccc1Br,-15%,·,?,6%,·
O=P1(O)Oc2c(-c3ccccc3)cc3ccccc3c2-c2c(c(-c3ccccc3)cc3ccccc23)O1,-2%,15%,-9%,-5%,-6%
